# In the supplement of paper PMC6522484:
# ± gives the standard deviation of the averaged measurements.
# What was measured:
# [1] = tested on: DLD1; assay: cell viability (CellTiter-Glo) relative to plate median (fraction of plate median); higher = more viable cells; settings: 5 µM; treatment time 24 h; reporter: 7TFP
# Summary of the method: (§1)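 Luminescence, normalised well by well to the plate median, is tabulated as a mean of independent replicates. There were two replicates, run on colorectal cancer lines stably transduced with lentiviral TCF/Wnt firefly luciferase reporters and dosed with library compounds at a final 5 µM for 24 h. Readouts were firefly luciferase or CellTiterGlo on parallel plates.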
# [2] = tested on: HCT116; assay: as above; settings: 5 µM; treatment time 24 h; reporter: TCF4/Wnt
# Summary of the method: as §1
# [3] = tested on: SW480; assay: as above; settings: 5 µM; treatment time 24 h; reporter: 7TFP
# Summary of the method: as §1
# [4] = tested on: DLD1; assay: TCF/Wnt firefly luciferase reporter signal relative to plate median (fraction of plate median); higher = higher Wnt reporter signal; settings: 5 µM; treatment time 24 h; reporter: 7TFP
# Summary of the method: as §1
# [5] = tested on: SW480; assay: as above; settings: 5 µM; treatment time 24 h; reporter: 7TFP
# Summary of the method: as §1
SMILES,cell viability [1],cell viability [2],cell viability [3],TCF/Wnt firefly luciferase reporter signal [4],TCF/Wnt firefly luciferase reporter signal [5]
COc1cc(C)c2c(c1C=O)Oc1c(c(C)c(O)c3c1C(O)OC3=O)OC2=O (stereo not given),0.951 ± 0.015,0.956 ± 0.028,1.06 ± 0.014,0.949 ± 0.16,0.927 ± 0.077
CC(C)NC[C@@H](O)COc1cccc2ccccc12,1.09 ± 0.057,1.06,1.11 ± 0.11,1.01 ± 0.021,1.01 ± 0.05
CC(C)C[C@@H](NC(=O)[C@H](C)NC(=O)CNC(=O)[C@@H](NC=O)C(C)C)C(=O)N[C@@H](C)C(=O)N[C@@H](C(=O)N[C@H](C(=O)N[C@H](C(=O)N[C@@H](Cc1c[nH]c2ccccc12)C(=O)N[C@H](CC(C)C)C(=O)N[C@@H](Cc1c[nH]c2ccccc12)C(=O)N[C@H](CC(C)C)C(=O)N[C@@H](Cc1c[nH]c2ccccc12)C(=O)N[C@H](CC(C)C)C(=O)N[C@@H](Cc1c[nH]c2ccccc12)C(=O)NCCO)C(C)C)C(C)C)C(C)C,0.939 ± 0.13,0.903 ± 0.061,0.613 ± 0.072,0.885 ± 0.043,0.488 ± 0.077
CC(=O)c1cc(CC=C(C)C)c(O)c(CC=C(C)C)c1,1.05 ± 0.014,1.02 ± 0.035,0.95 ± 0.011,1.08 ± 0.15,1.14 ± 0.064
CC=CC(=O)N(CC)c1ccccc1C,0.931 ± 0.093,1.05 ± 0.028,1.01 ± 0.021,0.953 ± 0.081,0.8525 ± 0.0078
COC(=O)Nc1nc2cc(Sc3ccccc3)ccc2[nH]1,1.01 ± 0.014,1.03,1.03 ± 0.05,0.99 ± 0.071,0.995 ± 0.05
CCCCCC(=O)Cc1cc(O)cc(O)c1C(=O)Oc1cc(CC(=O)CCCCC)c(C(=O)O)c(OC)c1,0.992 ± 0.04,1.01 ± 0.018,0.966 ± 0.012,1.07 ± 0.15,1.14 ± 0.035
CC(C[N+](C)(C)C)OC(N)=O (stereo not given),1.14 ± 0.035,0.8 ± 0.48,1.1 ± 0.12,0.925 ± 0.037,1.05 ± 0.071
Cc1ncc(C[n+]2csc(CCO)c2C)c(N)n1,0.981 ± 0.041,0.978 ± 0.088,1.005 ± 0.0071,0.926 ± 0.011,0.946 ± 0.02
O=c1cc(-c2ccc(O)c(O)c2)oc2cc(O[C@@H]3O[C@H](CO)[C@@H](O)[C@H](O)[C@H]3O)cc(O)c12 [Luteolin-7-O-glucoside (102)],0.908 ± 0.058,0.957 ± 0.041,0.95 ± 0.0028,0.861 ± 0.052,1.03 ± 0.072
O=C1c2ccccc2C(=O)C1c1ccccc1,1.02,1.02 ± 0.048,1.02,1.12 ± 0.014,1.15 ± 0.071
CCCCCCOc1ccccc1C(N)=O,0.9695 ± 0.0078,0.954,0.962 ± 0.041,1.09 ± 0.21,1.11 ± 0.13
CC(C)=CC1C(C(=O)O)C1(C)C (stereo not given),1 ± 0.037,0.98 ± 0.057,0.977 ± 0.047,0.897 ± 0.065,1.02 ± 0.058
CCCCCCCCCCCCCCCCOP(=O)([O-])OCC[N+](C)(C)C,1.04 ± 0.035,0.984 ± 0.0099,0.969 ± 0.035,1.07 ± 0.16,1.04 ± 0.05
O=C(O)c1cccnc1C(=O)O,1.07 ± 0.021,1.095 ± 0.0071,1.03 ± 0.014,1.04 ± 0.15,1.1 ± 0.085
C=CCNC1=C2C[C@@H](C)C[C@H](OC)[C@H](O)[C@@H](C)/C=C(\C)[C@H](OC(N)=O)[C@@H](OC)/C=C\C=C(/C)C(=O)NC(=CC1=O)C2=O,1.07 ± 0.014,0.623 ± 0.023,0.972 ± 0.04,0.878 ± 0.15,0.731 ± 0.029
N=C(N)NCCCCN,1 ± 0.054,1.15 ± 0.014,1.02 ± 0.058,1.02 ± 0.04,1.09 ± 0.071
O=C(OC[C@H]1O[C@@H](OC(=O)c2cc(O)c(O)c(OC(=O)c3cc(O)c(O)c(O)c3)c2)[C@H](OC(=O)c2cc(O)c(O)c(OC(=O)c3cc(O)c(O)c(O)c3)c2)[C@@H](OC(=O)c2cc(O)c(O)c(OC(=O)c3cc(O)c(O)c(O)c3)c2)[C@@H]1OC(=O)c1cc(O)c(O)c(OC(=O)c2cc(O)c(O)c(O)c2)c1)c1cc(O)c(O)c(OC(=O)c2cc(O)c(O)c(O)c2)c1,1.025 ± 0.0071,0.915 ± 0.04,1 ± 0.05,0.794 ± 0.055,0.913 ± 0.047
CC1=C(/C=C/C(C)=C/C=C/C(C)=C/C=C/C=C(C)/C=C/C=C(C)/C=C/C2=C(C)C(=O)CCC2(C)C)C(C)(C)CCC1=O [CANTHAXANTHIN (euglenanone)],1 ± 0.021,0.899 ± 0.067,1.06,1.115 ± 0.0071,1.17 ± 0.014
CCN(CCO)CCCC(C)Nc1ccnc2cc(Cl)ccc12 (stereo not given),1.05 ± 0.097,0.998 ± 0.1,0.986 ± 0.0057,1.02 ± 0.076,1.045 ± 0.0071
CCN(CCCc1ccccc1)CCCc1ccccc1,1 ± 0.22,1.06 ± 0.021,1.08 ± 0.035,1 ± 0.036,0.916 ± 0.055
COc1ccc2c(c1)OC[C@@H](Cc1ccc(OC)c(OC)c1)[C@@H]2O,1.03,1.02 ± 0.12,0.963 ± 0.034,1 ± 0.015,0.973 ± 0.081
Cc1cn[nH]c1,0.959 ± 0.021,0.939 ± 0.018,1.01 ± 0.021,0.768,0.892 ± 0.11
COc1cc2c(cc1OC)C1(O)C(=O)c3ccc(O)c(C(=O)O)c3OC1CO2 (stereo not given),1.05 ± 0.035,1.04 ± 0.059,1.08 ± 0.014,0.9145 ± 0.005,0.984 ± 0.14
CCC(CCC(C)C1CCC2C3CCC4CC(O)CCC4(C)C3CCC12C)C(C)C (stereo not given),1.11 ± 0.057,1.06 ± 0.021,1.06 ± 0.021,1.23 ± 0.078,1.01 ± 0.015
C=CC(C)(O)CCC1C(=C)CC(O)C2C(C)(C)CCCC12C (stereo not given),0.995 ± 0.0071,0.865 ± 0.1,0.996 ± 0.0057,0.922 ± 0.15,0.927 ± 0.1
O=C(c1ccccc1)c1ccc2n1CCC2C(=O)O (stereo not given),1.03 ± 0.095,0.929 ± 0.16,1 ± 0.023,0.911 ± 0.066,0.924 ± 0.021
CN[C@@H]1[C@H](O[C@H]2[C@H](O[C@H]3[C@H](O)[C@@H](O)[C@H](N=C(N)N)[C@@H](O)[C@@H]3N=C(N)N)O[C@@H](C)[C@]2(O)C=O)O[C@@H](CO)[C@H](O)[C@H]1O,0.962 ± 0.097,0.936 ± 0.044,1.07 ± 0.078,0.817 ± 0.0014,0.935 ± 0.0028
COc1cc(O)ccc1C(C)=O,0.941 ± 0.059,0.97 ± 0.015,0.92 ± 0.0071,0.889 ± 0.054,0.97 ± 0.026
COc1c(N2C[C@@H]3CCCN[C@@H]3C2)c(F)cc2c(=O)c(C(=O)O)cn(C3CC3)c12,0.861 ± 0.14,1.02,1.02 ± 0.069,1.1 ± 0.042,1 ± 0.013
